The source of these data is publication PMC5540273 (PLoS ONE, 2017).

Details in all cases: concentration: 1 μM, replicates: in singlicate; n = 1
Assay [1] deals with CDK3.
Assay [2] deals with CDK4-cyclinD1.
The test system of assay [3] is CDK4-cyclinD3.
For assay [4], the system named is CDK4.
Assay [5] has as its system CDK5.
Assay [6] has as its system CDK7.
Assay [7] relates to CDK8.
The subject of assay [8] is CDK9.
The subject of assay [9] is CDKL1.
For assay [10], the system named is CDKL2.
Assay [11] relates to CDKL3.
Assay [12] deals with CDKL5.
Assay [13] deals with CHEK1.
The test system of assay [14] is CHEK2.
Assay [15] deals with CIT.
Assay [16] concerns CLK1.
Assay [17] relates to CLK2.
For assay [18], the system named is CLK3.
Assay [19] concerns CLK4.
Assay [20] relates to CSF1R-autoinhibited.
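Further: KINOMEscan kinase panel screen.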

Consider `Cc1nc(N(C)[C@H]2CN(C(=O)CC#N)CC[C@H]2C)c2cc[nH]c2n1`, for which the “%Inh” value in assay [1] is given as 2%; in assay [2], 0%; in [3], 23%; in assay [4], 0%; in assay [5], 16%; in assay [6] it was 11%. Also, the “%Inh” value in assay [7] came out at 0%; in assay [8], 0%; in [9], 0%; in assay [10] it was 0%; in assay [11], 0%; in assay [12] it was 6%. In addition, the “%Inh” value came to 48% in assay [13]; 0% in assay [14]; 0% in assay [15]; 13% in [16]; 15% in assay [17]; 0% in assay [18]. Also, the “%Inh” value in [19] and in assay [20] was 0% throughout.
As to `Cc1ccc(-c2ccc3c(ccc4sc5c(c43)NC[C@@H](C)N=C5N(C)C)n2)cn1`, the “%Inh” value in assay [1] is recorded as 0%; in assay [2], 0%; in assay [3], 0%; in assay [4] it was 0%; in assay [5] it was 0%; in [6], 6%. For the same molecule, the “%Inh” value in assay [7], in [8], in assay [9], in assay [10], in assay [11] and in [12] was 0% throughout. The “%Inh” value in assay [13] is listed as 0%; in assay [14], 1%; in assay [15], 0%; in assay [16] it was 0%; in assay [17], 0%; in [18] it was 0%. The “%Inh” value stood at 0% in assay [19] and 14% in [20].
In the case of `COc1cc(Nc2nccc(N3CCC(NC(=O)C4COc5ccccc5O4)C3)n2)cc(OC)c1OC` (stereo not shown) [GSK1379761], the “%Inh” value in [1] amounted to 0%; in assay [2], 52%; in assay [3] it was 0%; in assay [4], 70%; in assay [5], 0%; in assay [6], 57%. Further, the “%Inh” value was determined as 57% in [7]; 0% in assay [8]; 11% in assay [9]; 11% in assay [10]; 0% in [11]; 0% in [12]. Further, the “%Inh” value was determined as 0% in assay [13]; 29% in assay [14]; 33% in assay [15]; 3% in [16]; 0% in assay [17]; 0% in assay [18]. Besides, the results for the “%Inh” value in [19] and in assay [20] were 0% and 58%, respectively.
As to `CCn1c(-c2nonc2N)nc2ccccc21` [SB-693162/GW549034], the “%Inh” value in assay [1] is 48%; in assay [2] it was 0%; in [3] it was 46%; in [4], 13%; in assay [5] it was 12%; in assay [6], 20%. The “%Inh” value is listed as 0% in assay [7]; 0% in assay [8]; 8% in [9]; 0% in assay [10]; 3% in assay [11]; 25% in [12]. In addition, the “%Inh” value was 0% in assay [13]; 0% in assay [14]; 31% in assay [15]; 0% in [16]; 0% in assay [17]; 0% in [18]. Also, the “%Inh” value in [19] is 0%; in assay [20] it was 8%.
`O=C1NC(=O)C(c2ccccc2)=C1Nc1cccc(O)c1` [SB-390534]: the “%Inh” value was 6% in [1]; 0% in [2]; 0% in assay [3]; 0% in assay [4]; 0% in assay [5]; 0% in [6]. Further, the “%Inh” value was 0% in [7]; 0% in [8]; 1% in [9]; 11% in assay [10]; 0% in [11]; 0% in assay [12]. Besides, the “%Inh” value in [13] is listed as 0%; in assay [14] it was 16%; in assay [15], 0%; in assay [16] it was 40%; in [17], 21%; in [18], 19%. Also, the “%Inh” value in assay [19] stood at 10%; in assay [20], 0%.
`COc1ccc(-n2cnc3c(N)ncnc32)cc1` [SKF-97236]: the “%Inh” value in [1] is 25%; in assay [2] it was 0%; in assay [3] it was 0%; in assay [4], 11%; in assay [5] it was 8%; in assay [6] it was 11%. The “%Inh” value in assay [7] worked out at 0%; in assay [8] it was 0%; in assay [9] it was 29%; in assay [10], 1%; in assay [11], 0%; in assay [12] it was 0%. The “%Inh” value in assay [13] was 2%; in [14], 0%; in assay [15] it was 19%; in assay [16], 48%; in assay [17], 48%; in assay [18] it was 0%. Besides, the “%Inh” value in assay [19] came to 47%; in assay [20], 0%.
For `CCCNC(=O)Nc1ccc(Oc2ncnc3ccn(C)c23)cc1`, the “%Inh” value in assay [1] is recorded as 0%; in assay [2], 0%; in assay [3] it was 0%; in assay [4], 20%; in assay [5] it was 19%; in [6], 0%. In addition, the “%Inh” value in assay [7] came to 0%; in [8], 0%; in assay [9], 0%; in assay [10], 4%; in [11], 18%; in assay [12], 7%. Besides, the “%Inh” value in assay [13] was found to be 0%; in assay [14], 0%; in [15], 1%; in assay [16], 0%; in [17] it was 0%; in [18], 0%. In addition, the “%Inh” value was 4% in assay [19] and 7% in assay [20].
On to `O=C(Nc1ccc2c(c1)OCO2)NC1CCN(c2ccnc(NCc3ccc(F)cc3)n2)CC1` [GSK1379859], for which the “%Inh” value in assay [1] stood at 0%; in assay [2], 0%; in [3], 0%; in assay [4], 13%; in assay [5] it was 0%; in assay [6] it was 0%. The “%Inh” value in assay [7] was 0%; in assay [8], 0%; in assay [9] it was 9%; in assay [10], 13%; in [11], 0%; in [12] it was 3%. Moreover, the “%Inh” value in assay [13] came out at 19%; in assay [14], 0%; in [15], 0%; in assay [16] it was 23%; in [17], 0%; in [18], 0%. The figures for the “%Inh” value in assay [19] and in [20] were 10% and 0%, respectively.
`COC(=O)c1c(-c2ccccc2)c2cc(C)ccc2c(=O)n1Cc1ccccc1`: the “%Inh” value in assay [1], in assay [2], in assay [3], in assay [4], in assay [5] and in assay [6] was 0% in each case. For the same molecule, the “%Inh” value in assay [7] worked out at 5%; in assay [8], 0%; in assay [9], 4%; in [10], 0%; in assay [11], 0%; in [12], 0%. Also, the “%Inh” value in [13], in [14], in [15], in assay [16], in assay [17] and in assay [18] was 0% in each case. In addition, the “%Inh” value in assay [19] and in [20] was 0% throughout.
For `CCc1ccc(-c2ccc3c(c2)-c2nn(C)cc2S(=O)(=O)N3C)cc1`, the “%Inh” value in assay [1] turned out to be 0%; in assay [2] it was 14%; in assay [3], 0%; in assay [4] it was 0%; in [5], 12%; in assay [6], 0%. Moreover, the “%Inh” value in assay [7] is given as 0%; in assay [8], 0%; in [9] it was 9%; in assay [10] it was 19%; in assay [11] it was 0%; in assay [12], 0%. Also, the “%Inh” value in assay [13] is reported as 0%; in [14], 0%; in assay [15], 0%; in assay [16] it was 0%; in assay [17], 13%; in [18], 0%. Also, the “%Inh” value turned out to be 0% in [19] and 2% in [20].
In the case of `COc1ccc(Nc2nccc(N3CCC(NS(=O)(=O)c4ccc(NC(C)=O)cc4)C3)n2)cc1` (stereo not shown) [GSK1379729], the “%Inh” value in assay [1] is 20%; in [2], 8%; in assay [3], 0%; in assay [4] it was 13%; in assay [5], 12%; in assay [6] it was 0%. Also, the “%Inh” value in assay [7] is 35%; in [8], 0%; in assay [9] it was 0%; in [10] it was 14%; in assay [11] it was 4%; in assay [12], 0%. Besides, the “%Inh” value is reported as 14% in assay [13]; 0% in assay [14]; 22% in assay [15]; 25% in [16]; 0% in assay [17]; 0% in assay [18]. Moreover, the “%Inh” value worked out at 27% in [19] and 0% in assay [20].
